According to the supplement of paper PMC8253809:

Experiments:
Experiment in all cases: growth inhibition (% activity, log2 RLU normalised to DMSO / staurosporine); higher = more growth inhibition
Details in all cases: 33 µM
[1] = test system: DIPGX29 (H3.3 K27M diffuse intrinsic pontine glioma line)
How it was run: (§1)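 Approved drugs were tested in triplicate at a single final concentration of about 33 μM for 7 days at 37 °C, 5% CO2, on pHGG cell lines and H9-derived neural stem cells. Readout was CellTiter-Glo luminescence, log2-transformed and scaled per plate to % activity between solvent and positive control wells. The median over replicates gives the growth-inhibition value.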

[2] = test system: DIPGX37 (H3.3 K27M diffuse intrinsic pontine glioma line)
How it was run: as §1

[3] = test system: DIPGX7 (H3.3 K27M diffuse intrinsic pontine glioma line)
How it was run: as §1

[4] = test system: DIPGX9 (diffuse intrinsic pontine glioma line)
How it was run: as §1

[5] = test system: HGGX39 (paediatric high-grade glioma line)
How it was run: as §1

[6] = test system: HGGX6 (H3.3 G34R paediatric high-grade glioma line)
How it was run: as §1

[7] = test system: HNSC
How it was run: as §1

[8] = test system: SUDIPGIV (diffuse intrinsic pontine glioma line)
How it was run: as §1

[9] = test system: SUDIPGVI (diffuse intrinsic pontine glioma line)
How it was run: as §1

[10] = test system: SUDIPGXIII (diffuse intrinsic pontine glioma line)
How it was run: as §1

| Compound | growth inhibition [1] [%] | growth inhibition [2] [%] | growth inhibition [3] [%] | growth inhibition [4] [%] | growth inhibition [5] [%] | growth inhibition [6] [%] | growth inhibition [7] [%] | growth inhibition [8] [%] | growth inhibition [9] [%] | growth inhibition [10] [%] |
| --- | --- | --- | --- | --- | --- | --- | --- | --- | --- | --- |
| COc1cc(C(=O)NC2CCCNC2)cc(OC)c1OC (stereo not given) | 0.123 | 2 | 0.49 | 0.203 | 2.37 | -3.35 | 6.28 | 1.23 | 0.918 | -1.95 |
| Cc1ccnc2c1NC(=O)c1cccnc1N2C1CC1 | 0.291 | 2.43 | 0.516 | -1.16 | 0.921 | -1.94 | 2 | 1.95 | 0.484 | 0.637 |
| CCN1CCN(C(=O)NC(C(=O)NC2C(=O)N3C(C(=O)O)=C(CSc4nnnn4C)CSC23)c2ccc(O)cc2)C(=O)C1=O (stereo not given) | -4.55 | 0.256 | -3.04 | -2.18 | 0.547 | -2.32 | -1.87 | -3.07 | -2.25 | -0.109 |
| Cc1nc2n(c(=O)c1CCN1CCC(c3noc4cc(F)ccc34)CC1)CCCC2 | 2.78 | 1.21 | 3.37 | 1.08 | 3.29 | 1.84 | 0.606 | 0.111 | -0.157 | 1.25 |
| CCCOc1ccc(C(=O)OCCN(CC)CC)cc1N | -3.81 | -2.51 | 0.125 | -2.19 | 6.15 | 3.2 | 4.12 | -0.212 | -1.94 | 0.093 |
| c1ccc2[nH]c(-c3cscn3)nc2c1 | -1.25 | 0.956 | -0.782 | 0.56 | 0.84 | 1.32 | -1.65 | 0.977 | 1.13 | 0.000357 |
| CN(C)CCc1c[nH]c2ccc(C[C@H]3COC(=O)N3)cc12 | -3.13 | -2.1 | 0.0297 | -2.64 | -3.04 | -3.73 | -3.71 | -3.68 | -7.46 | -1.12 |
| CNC(CC(C)C)C(=O)NC1C(=O)NC(CC(N)=O)C(=O)NC2C(=O)NC3C(=O)NC(C(=O)NC(C(=O)O)c4cc(O)cc(O)c4-c4cc3ccc4O)C(O)c3ccc(c(Cl)c3)Oc3cc2cc(c3OC2OC(CO)C(O)C(O)C2OC2CC(C)(N)C(O)C(C)O2)Oc2ccc(cc2Cl)C1O (stereo not given) | -1.35 | -1.91 | -1.76 | -1.16 | -1.53 | -2.38 | -0.899 | -0.924 | -4.84 | -0.803 |
| CC(C)(C)c1nc(-c2cccc(NS(=O)(=O)c3c(F)cccc3F)c2F)c(-c2ccnc(N)n2)s1 | 0.794 | 4.39 | 2.8 | 1.94 | 5.46 | 4.05 | 22.9 | -0.469 | -1.37 | -0.13 |
| CCCCCCCCCCCCCCCCO | -0.933 | 2.94 | 1.65 | 1.02 | 2.94 | -1.64 | 11.6 | 2.42 | 0.249 | 1.46 |
| Cc1cc2c(s1)Nc1ccccc1N=C2N1CCN(C)CC1 | 1.66 | 3.63 | 1.48 | 2.04 | 4.5 | 0.504 | 3.31 | 3.12 | 3.75 | -0.29 |
| Cn1cnc([N+](=O)[O-])c1Sc1ncnc2[nH]cnc12 | 15.9 | 9.81 | 21.6 | 13.8 | 18.2 | 18.5 | 55.8 | 32.2 | 8.24 | 17.1 |
| Cc1cccc(CN2CCN(C(c3ccccc3)c3ccc(Cl)cc3)CC2)c1 (stereo not given) | 6.1 | 6.46 | 7.93 | 8.12 | 6.5 | 7.41 | 3.84 | 25.4 | 4.9 | 4.67 |
| Cc1nnc(C(C)C)n1C1C[C@H]2CC[C@@H](C1)N2CC[C@H](NC(=O)C1CCC(F)(F)CC1)c1ccccc1 (stereo in doubt) | 0.752 | 1.42 | 6.87 | 1.45 | 1.14 | -3.69 | 45.9 | -0.251 | -0.429 | -1.27 |
| N=C(N)NCCC[C@H](N)C(=O)O | -2.37 | 0.109 | 0.302 | -2.03 | -0.487 | -4.08 | 2.28 | -1.68 | -2 | -0.232 |
| CCc1oc2ccccc2c1C(=O)c1cc(Br)c(O)c(Br)c1 | -0.0876 | 0.798 | -0.0754 | -1.64 | -0.416 | 0.0697 | -1.55 | -0.229 | 0.671 | 2.79 |
| CCC(=O)OCC(=O)[C@@]1(OC(=O)CC)[C@@H](C)C[C@H]2[C@@H]3CCC4=CC(=O)C=C[C@]4(C)[C@@]3(Cl)[C@@H](O)C[C@@]21C | 2.67 | -2.69 | 1.9 | 4.04 | 3.24 | 1.72 | 0.321 | -1.55 | -0.46 | 0.862 |
| C#CCN[C@@H]1CCc2ccccc21 | 1.3 | 4.12 | 1.95 | 1.74 | 3.31 | -0.441 | 12.3 | 2.79 | 1.93 | 0.598 |
| COc1cc2/c(=N/c3ccc(Br)cc3F)nc[nH]c2cc1OCC1CCN(C)CC1 | 11.5 | 2.67 | 4.34 | 7.45 | 11.1 | 10.7 | 9.55 | -1.09 | -4.91 | 0.39 |
| CC(=O)OCC(=O)[C@@]1(O)CC[C@H]2[C@@H]3CCC4=CC(=O)C=C[C@]4(C)[C@H]3[C@@H](O)C[C@@]21C | 2.24 | 0.724 | 2.19 | 3.92 | 5.57 | 2.03 | 1.11 | 2.53 | -1.15 | 2.13 |
| [O-][n+]1cccc(CO)c1 | -0.666 | 1.68 | -0.893 | -0.317 | 0.747 | 0.543 | -0.142 | -0.682 | -0.214 | 2.91 |
| Cn1c(=O)c2[nH]cnc2n(C)c1=O | -2.13 | 0.51 | -0.294 | -0.0831 | -0.447 | 0.444 | -5.61 | -0.366 | -2.69 | -1.98 |

| Compound | growth inhibition [1] [%] | growth inhibition [2] [%] | growth inhibition [3] [%] | growth inhibition [4] [%] | growth inhibition [5] [%] | growth inhibition [6] [%] | growth inhibition [7] [%] | growth inhibition [8] [%] | growth inhibition [9] [%] | growth inhibition [10] [%] |
| --- | --- | --- | --- | --- | --- | --- | --- | --- | --- | --- |
| COc1nc(N)nc2c1ncn2[C@@H]1O[C@H](CO)[C@@H](O)[C@@H]1O | -0.0296 | -1.39 | -1.6 | 1.18 | 2.74 | 1 | -1.01 | 0.63 | 0.545 | -2.52 |
| CC(=O)OCC(=O)[C@H]1CC[C@H]2[C@@H]3CCC4=CC(=O)CC[C@]4(C)[C@H]3CC[C@]12C | -1.69 | -0.592 | -0.0117 | -0.0895 | 1.53 | -0.537 | -2.47 | -2 | -0.651 | 5.18 |
| Oc1cc(O)c(Cl)cn1 | -1.47 | -1.68 | -1.58 | -0.302 | -2.27 | 0.219 | -3.27 | -2.24 | -1.42 | 0.7 |
| O=C(O)C[C@H](O)C[C@H](O)/C=C/c1c(C2CC2)nc2ccccc2c1-c1ccc(F)cc1 | 16.1 | -2.02 | 38.6 | 7.33 | 48.3 | 30.8 | 56.2 | 39.9 | 33.5 | 32.8 |
| NC(=O)Cc1cccc(C(=O)c2ccccc2)c1N | -1.79 | -2.49 | -1.26 | -0.361 | -1.73 | 0.913 | -2.2 | -3.13 | -0.113 | 0.258 |
| CCC1(c2ccccc2)C(=O)NCNC1=O | -1.25 | 0.454 | 0.246 | -0.432 | 2.69 | -0.575 | 3.35 | -1.41 | 0.425 | 0.0763 |
| CC(C(=O)O)c1ccc(-c2ccccc2)c(F)c1 (stereo not given) | 0.779 | 3.25 | 1.53 | 1.06 | 2.57 | 1.43 | 0.919 | -4.24 | 2.75 | -0.916 |
| NCCNCCNCCNCCN | 1.8 | 3.32 | 2.9 | 2.04 | 2.02 | 3.41 | 4.1 | 5.08 | 4.87 | 0.192 |
| CC(C)(C)NCC(O)c1ccc(O)c(CO)c1 (stereo not given) | -2.88 | -1.32 | -0.0436 | -1.85 | -1.15 | 1.2 | -1.34 | 1.26 | -4.26 | 1.25 |
| CN(c1nccc(=O)[nH]1)C1CCN(c2nc3ccccc3n2Cc2ccc(F)cc2)CC1 | 2.38 | 2.96 | 2.33 | 1.85 | 4.67 | 3.86 | 1.95 | 0.631 | 3.14 | -15 |
| N=C(N)NCCN1CCCCCCC1 | 1.99 | -0.0479 | 2.35 | 1.9 | 2.8 | 1.1 | 5.04 | 0.15 | 5 | -0.376 |
| COc1cc(C(C)=O)ccc1OCCCN1CCC(c2noc3cc(F)ccc23)CC1 | 1.79 | 0.322 | 12.7 | 0.361 | 4.35 | 0.871 | 0.367 | 2.3 | -12.2 | 4.02 |
| CN(Cc1cc(Br)cc(Br)c1N)C1CCCCC1 | 2.48 | 1.22 | 4.28 | 3.08 | 5.14 | 1.81 | 7.22 | 3.97 | 3.03 | -1.94 |
| CNC(=O)CN(CCN(CCN(CC(=O)[O-])CC(=O)NC)CC(=O)[O-])CC(=O)[O-].[Gd+3] | -2.04 | -0.306 | -1.48 | -2.31 | -1.74 | 1.15 | -6.04 | -1.08 | -1.67 | 0.753 |
| CC(/C=C1\SC(=S)N(CC(=O)O)C1=O)=C\c1ccccc1 | -1.36 | -1.28 | -1.21 | 0.579 | -0.83 | -0.392 | -2.25 | -1.67 | -1.06 | 1.76 |
| NC(=O)N/N=C/c1ccc([N+](=O)[O-])o1 | 0.652 | 0.147 | 0.615 | 0.733 | 1.49 | 0.622 | 2.46 | -1.17 | 1.04 | -0.395 |
| Cc1cc2nc3c(=O)[nH]c(=O)nc-3n(C[C@H](O)[C@H](O)[C@H](O)CO)c2cc1C | -1.75 | 2.89 | 0.461 | -0.233 | 2.78 | -1.29 | 6.98 | 4.43 | 2.29 | 1.1 |
| C=C1/C(=C\C=C2/CCC[C@]3(C)[C@@H]([C@H](C)CCCC(C)(C)O)CC[C@@H]23)C[C@@H](O)C[C@@H]1O | 2.73 | 4.49 | 6.36 | 1.22 | 5.14 | 4.52 | 2.64 | 9.51 | 2.83 | -1.15 |
| CCN(CC)CCOC(=O)C(c1ccccc1)c1ccccc1 | 3.33 | 2.41 | 3.35 | 1.46 | 2.96 | 2.47 | 6.35 | 0.181 | 3 | -1.28 |
| NC(=O)c1ncn([C@@H]2O[C@H](CO)[C@@H](O)[C@H]2O)c1N | 1.44 | 1.81 | 1.73 | 2.02 | 2.08 | 0.815 | 5.91 | 0.00762 | 2.75 | -1.11 |
| NNc1nncc2ccccc12 | -0.649 | 0.926 | -0.1 | 1.44 | 2.03 | 0.883 | -1.94 | 2.81 | -2.33 | -0.215 |
